In the library only some 2.6% were active in any assay of this set; here they are far more common.
Nrf2 block – blocks Nrf2 signaling; hit rate 2.1% among 360,000; A549 ARE-Fluc reporter, luciferase luminescence, 18-24 h; Potency, µM (top dose mostly 46 µM), inactives show top-dose activity change, negative = inhibition, actives largely listed as inhibitors; further: potency means the concentration at half of the fitted maximal effect; on the % scale 0 is the no-effect control and ±100 the full control effect; nearly all actives have a fitted effect of over 60% in size
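Nrf2 function is reported as luminescence of an ARE-controlled luciferase in A549 cells. Compounds were tested at several concentrations, and a CellTiter-Fluor read on the same wells flagged cytotoxicity.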
CCT modulator – modulators of cytosolic chaperonin (CCT/TRiC) activity; purified chaperonin ATPase assay, HTRF ADP detection, 30 min; activity change, % (concentration not given with the values), hits read low; hit rate 0.3% among 360,000; AID 651819; in the data active means activity change below about -30%; further: on the % scale 0 is the no-effect control and ±100 the full control effect
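Nucleotide hydrolysis assay: TRiC at 20–40 nM final (set by batch activity) with 10 uM ATP, 30 min at 37 °C, in presence of 76 uM compound. Detection by competitive ADP HTRF, 30 min ambient.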
A-T KAP1 phos – candidate therapy for ataxia-telangiectasia. F2112 A-T fibroblasts, KAP-1 phosphorylation AlphaLISA; neocarzinostatin DNA damage 30 min before lysis. Potency, µM (series often up to 57.5 µM), for the others: top-dose activation, actives largely listed as activators. hit rate 0.19% among 320,000. AID 485349; further: potency means the concentration at half of the fitted maximal effect; % of control where 0% means no effect; nearly all actives have a fitted effect of over 45% in size
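ATM-like activity read as KAP-1 phosphorylation via AlphaLISA donor/acceptor antibody pairs after lysis and 6 hr at 25C. Cells were ATM-null patient fibroblasts (F2112, hTERT), dosed 60 min, then exposed to the DSB inducer NCS for 30 min.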
TCR activator – activators of T cell receptors; primary human leukocytes, anti-CD3, IL-2 HTRF, 48 h; Potency, µM (top dose mostly 9.22 µM), for inactives: at the highest dose activation of IL-2 secretion, hits mostly activators; 330,000 tested, under 10 active; further: % of control where 0% means no effect
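HTRF read-out of IL-2 secretion: europium cryptate donor excited at 320nm, d2 acceptor emission at 665nm. Cells were primary human leukocytes incubated 48 hr with compounds and a-CD3 beads, supplying TCR signal only.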
A549 viability – kills or reduces viability of A549 cells in Nrf2 counter-screen; A549 ARE-Fluc cells, CellTiter-Fluor viability, 18-24 h; Potency, µM (titrated, usually from 46 µM), for the others: at the top dose activity change, negative = cytotoxicity, actives largely listed as inhibitors; hit rate 0.16% among 390,000; further: potency means the concentration at half of the fitted maximal effect; on the % scale 0 is the no-effect control and ±100 the full control effect
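Cytotoxicity counterscreen: CellTiter-Fluor fluorescence was measured in A549 ARE_Fluc cells after 18-24 h of compound exposure in a concentration series. The subsequent BugLite luminescent read reports ARE-luciferase activity.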
Nrf2 activator – activators of Nrf2 (ARE) signaling; hit rate 0.31% among 410,000; AREc32 ARE-luciferase reporter (MCF7-derived line), luminescence, 24 h; Potency, µM (highest dose often 46.1 µM), for inactives: at the top dose activation, usual class: activators; further: potency means the concentration at half of the fitted maximal effect; % of control where 0% means no effect; nearly all actives have a fitted effect of over 65% in size
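Reporter line AREc32 (ARE-Fluc), seeded overnight in OPTI-MEM with 5% FBS; compound pin-transferred, 24 hr at 37 deg C, 5% CO2; luminescent read-out.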
Numbers without * were called inactive; [ ] = remark or other dose. Unless noted, the call rests on the fitted dose curve; in most records, active means well fitted curve in the direction sought with a large enough effect; inconclusive means small, poorly fitted or top-dose-only effect, or another doubt; inactive means no such curve, though single readings can be large; an effect the other way counts as inactive or inconclusive.

Results for Cc1cc(C)cc(OCC(=O)OCC(=O)N(C)CC(=O)Nc2ccc(F)cc2)c1 ?
Nrf2 block: -1%; CCT modulator: -3; A-T KAP1 phos: -6%; TCR activator: -22%; A549 viability: 1%; Nrf2 activator: -1%

Results for CCCCC(=O)NC(=S)Nc1cccc(Cl)c1N1CCCCC1 ?
Nrf2 block: -8%; CCT modulator: 2; A-T KAP1 phos: inconclusive; TCR activator: 5%[46.1 µM]; A549 viability: 9%; Nrf2 activator: 0%

How did O=c1c(Cl)c(N2CCCCC2)cnn1-c1nc2ccccc2[nH]1 do in these assays?
Nrf2 block: 16µM*; CCT modulator: -4; A-T KAP1 phos: -9%; TCR activator: 6%; A549 viability: -1%; Nrf2 activator: -2%

How did COc1cc(/C=N\Nc2nc3ccccc3[nH]2)cc(OC)c1OC do in these assays?
Nrf2 block: 5.8µM*; CCT modulator: -1; A-T KAP1 phos: 5%; TCR activator: -23%; A549 viability: 14%; Nrf2 activator: -1%

What do the screens show for `COc1ccc(NC(=O)C(NC(C)=O)C(=O)NCc2ccccc2OC)cc1` (stereo not given)?
CCT modulator: -2; A-T KAP1 phos: 1%; TCR activator: -4%; A549 viability: -4%; Nrf2 activator: 0%

Results for CCOc1c(Cl)cc(/C=N/NC(N)=S)cc1OC ?
Nrf2 block: 21µM*; CCT modulator: 0; A-T KAP1 phos: -2%; TCR activator: 2%[46.1 µM]; A549 viability: 5%; Nrf2 activator: 6%

How did COc1cccc(N2CCN(C(=O)Cn3cnc4onc(-c5ccc(F)cc5)c4c3=O)CC2)c1 do in these assays?
Nrf2 block: 16µM*; A549 viability: 3%; Nrf2 activator: 2%

How did Cc1cccc(OCc2nnc(SCC(=O)N(c3ccccc3)C3CCS(=O)(=O)C3)o2)c1 (stereo not given) do in these assays?
Nrf2 block: 21µM*; CCT modulator: 1; A-T KAP1 phos: -1%; TCR activator: 10%; A549 viability: -13%; Nrf2 activator: 2%

Results for Cc1c(Cl)cccc1NC(=O)COC(=O)c1c2c(nc3ccccc13)CCN(Cc1ccccc1)C2 ?
Nrf2 block: 21µM*; CCT modulator: 2; TCR activator: 9%[46.1 µM]; A549 viability: inconclusive; Nrf2 activator: 0%

Results for O=c1cc(CN2CCN(c3ccccc3)CC2)nc2scc(-c3ccccc3)n12 ?
Nrf2 block: 15µM*; CCT modulator: 0; A-T KAP1 phos: -6%; TCR activator: -3%; A549 viability: -6%; Nrf2 activator: 3%

What do the screens show for `Cc1cc(OC(C)C(=O)N(Cc2ccc(N(C)C)cc2)Cc2ccco2)ccc1Cl` (stereo not given)?
Nrf2 block: 12%; A549 viability: 2%; Nrf2 activator: 6%

What do the screens show for `Nc1c(Cl)ncnc1NCCO`?
Nrf2 block: 5%; CCT modulator: 0; A-T KAP1 phos: -10%; TCR activator: -2%; A549 viability: -1%; Nrf2 activator: 0%

Results for CCCN1CNc2c(c(=O)[nH]c(=S)n2CCc2ccccc2C)C1 ?
Nrf2 block: 9%; A549 viability: 7%

What do the screens show for `CC(=O)NC(Cc1cccc(F)c1)C(=O)NC1CCN(C(=O)Nc2ccccc2)CC1` (stereo not given)?
Nrf2 block: -15%; CCT modulator: -1; A-T KAP1 phos: -2%; TCR activator: 1%; A549 viability: -1%; Nrf2 activator: 0%

How did C[C@H](NC(=O)c1nc[nH]c1C(=O)N[C@@H](CCCCNC(=O)OC(C)(C)C)C(=O)OC(C)(C)C)C(=O)OC(C)(C)C do in these assays?
Nrf2 block: inconclusive; CCT modulator: 0; A-T KAP1 phos: 13%; TCR activator: 2%; A549 viability: -9%; Nrf2 activator: 0%

What do the screens show for `COc1ccc(C)cc1NC(=O)C(c1ccccc1)N1CCN(CC(=O)NC2CC2)CC1` (stereo not given)?
Nrf2 block: -1%; CCT modulator: -2; A-T KAP1 phos: 12%; TCR activator: 10%; A549 viability: 1%; Nrf2 activator: 0%

How did Cn1nc(-c2ccccc2F)c2cc(C(=O)Nc3ccc4c(c3)OCCO4)sc21 do in these assays?
Nrf2 block: 15µM*; CCT modulator: -1; TCR activator: 5%; A549 viability: inconclusive; Nrf2 activator: 6%

How did COC(=O)c1ccccc1NC(=O)Cc1nc(-c2ccc(OC)cc2)no1 do in these assays?
Nrf2 block: 24%; A549 viability: 7%; Nrf2 activator: 4%

What do the screens show for `CCCCn1c(N)c(N(CC(C)C)C(=O)c2cccc(S(=O)(=O)N3CCCCCC3)c2)c(=O)[nH]c1=O`?
Nrf2 block: -49%; CCT modulator: -81*; A-T KAP1 phos: 9%; TCR activator: -1%; A549 viability: -1%; Nrf2 activator: 0%

Results for CC12CCC(C(=O)NNc3ccccc3)(C(=O)C1=O)C2(C)C (stereo not given) ?
Nrf2 block: -3%; CCT modulator: 0; A-T KAP1 phos: -14%; TCR activator: 6%; A549 viability: 2%; Nrf2 activator: 0%

Results for Cc1cccc(Cn2c(SCc3ccc(C(=O)N4CCCCCC4)cc3)nc3ccncc32)c1 ?
Nrf2 block: 23µM*; A549 viability: 0%; Nrf2 activator: -1%

What do the screens show for `CCc1ccc(OCC2c3cc(OC)c(OC)cc3CCN2C(=S)NC)cc1` (stereo not given)?
Nrf2 block: 18µM*; CCT modulator: -4; A-T KAP1 phos: -1%; TCR activator: 2%; A549 viability: -28%; Nrf2 activator: 9%

How did COc1ccc2cc(C(=O)C3CCCN(C(=O)Cc4c(C)noc4C)C3)ccc2c1 (stereo not given) do in these assays?
Nrf2 block: inconclusive; CCT modulator: -3; A-T KAP1 phos: 6%; TCR activator: -1%; A549 viability: -7%; Nrf2 activator: 4%

How did COc1ccc(-c2cc(C(=O)NCCc3ccccc3)c3c(-c4ccc(Cl)cc4)[nH]nc3n2)cc1 do in these assays?
Nrf2 block: 23µM*; A549 viability: inconclusive; Nrf2 activator: -1%

Results for c1ccc(CCc2ccccc2-c2nc(-c3cccnc3)no2)cc1 ?
Nrf2 block: 5%; CCT modulator: -1; A-T KAP1 phos: 40µM*; TCR activator: -3%; A549 viability: 4%; Nrf2 activator: 4%

What do the screens show for `C[C@]12c3[nH]c4cc(-c5ccco5)ccc4c3CCN1C(=O)[C@@H](CC(=O)NCC13CC4CC(CC(C4)C1)C3)C[C@@H]2C(=O)N1CCOCC1`?
Nrf2 block: 23µM*; CCT modulator: -2; A-T KAP1 phos: 3%; TCR activator: -1%[46.1 µM]; A549 viability: inconclusive; Nrf2 activator: -1%

Screening results: PubChem, National Center for Advancing Translational Sciences (NCATS)
